Structures are written as SMILES. The panel holds about 83,000 compounds, 20% with a hit somewhere; the sample as a whole holds those more often.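 Single-concentration screen, 48 h exposure, 96-well plates. Endpoint: percent growth. Below 10 = active.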 Values without a mark were called inactive. Activity calls are given as the source filed them.

This test deals with HL-60(TB) leukemia. The test is described as follows: NCI-60 one-dose screen, 48 h (100 = growth as untreated, 0 = no growth, -100 = all killed). Particulars: 10 µM unless noted.
Consider `COc1ccc(/C=N\N2CCOCC2)cc1OC1CCCC1`, for which the growth was 104%.

`CCO/C=N/C1=C(C#N)C(c2ccc(Cl)cc2)c2sc3c(F)cccc3c2O1` (stereo not given): the growth was 56.2%. Next, `O=C(Nc1ccncc1)C(=O)c1cn(S(=O)(=O)c2ccc(F)cc2)c2ccccc12`: 0.498% (active); `c1ccc(Nc2nnc(-c3cc(-c4cccnc4)n(-c4ccccc4)n3)s2)cc1`: 70.8%. For the compound `Clc1ccc(N2N=C(c3cccc(Nc4ccncc4)c3)CC2c2ccc(Br)cc2)cc1` (stereo not given), the growth was 0.656% (active). With `O=C(OC1CCCC1)c1ccccc1Cl`, the growth is 99.2%.

`C=CCn1c(C)nc2ccc(Nc3nc(Nc4ccc5nc(C)n(CC=C)c5c4)c4ccccc4n3)cc21`: the growth was -63.2% (active).

Consider `CCOC(=O)NNc1cccc(Cl)c1`, for which the growth is 110%. For `CCOC(=O)[C@@H](C)C[C@H](Cc1ccccc1)NC(=O)c1csc([C@@H](C[C@H](C(C)C)N(C)C(=O)[C@@H](NC(=O)[C@H]2C[C@H](O[Si](C)(C)C(C)(C)C)CCN2C)C(C)C)OC(C)=O)n1` the value was -36.9% [9.25 µM] (active); for `Cc1c(C(=O)C(SC(=S)N2CCOCC2)SC(=S)N2CCOCC2)nnn1-c1ccc([N+](=O)[O-])cc1`, 91.3%; for `O=c1oc2ccc(Cl)cc2c(=O)n1-c1ccc(Cl)cc1F`, -44.5% (active). On to `O=C(Nc1ccc(C23CC4CC(CC(c5ccccc5)(C4)C2)C3)cc1)c1cccs1`, for which the growth was 51%. On to `O=c1cc(-c2ccc(Cl)cc2)[nH]c2ccccc12`, for which the growth was 44.3%. For `COc1cccc(N=Nc2cccc(OC)c2)c1` the value was 66.9%; for `CNC1=C([N+](=O)[O-])C(c2ccc(OC)cc2)C(C#N)=C(c2ccc[nH]2)O1` (stereo not given), 93.9%; for `COc1ccc(Cn2cc(C(=O)N=Nc3c(O)[nH]c4c(Cl)cccc34)nn2)cc1`, 97.4%. For `CC(C)OC(=O)Nc1cc(F)c(F)cc1F` the value was 98.6%.

`CCOC(=O)c1cnn(CC(C)O)c1NC(=O)NCc1cccc(F)c1` (stereo not given): the growth is 90.5%. With `COc1ccc(Nc2ncc(C(N)=O)c(NCCCNC(=O)C3CCC3)n2)cc1`, the growth is 46.6%.

As for `COC(=O)CSc1ccc(Cl)cc1`, the growth was 83.8%. Next, `O=C1c2ccccc2C(=O)c2c1c(C(=O)NCc1ccccc1)c1ccccn21`: 88.7%. With `CCOc1nc(-c2ccccc2)cc2c(O)c(-c3nnco3)[nH]c(=O)c12`, the growth is 34.6%. Next, `CCN1CCN(C(=O)[C@]23CC[C@@H](C)[C@H](C)[C@H]2C2=CC[C@@H]4[C@@]5(C)C/C(=C/c6cccc(OC)c6OC)C(=O)C(C)(C)[C@@H]5CC[C@@]4(C)[C@]2(C)CC3)CC1`: 2.97% (active). For the compound `Clc1ccc2c(NCCCNC3CCCCC3)ccnc2c1`, the growth was 96.1%. Next, `C=C1C(=O)O[C@H]2[C@H]1CC/C(C(=O)Nc1ccc(OC)c(C(N)=O)c1O)=C\CC[C@@]1(C)O[C@@H]21`: 0.316% (active). On to `C=CCn1c(SCC(=O)Nc2ccc(C(=O)/C=C/c3cc(OC)c(OC)c(OC)c3)cc2)nnc1-c1cc(OC)c(OC)c(OC)c1`, for which the growth is 16.5%. Next, `CC12CCC3c4ccc(O)cc4CCC3C1CCC2=O` (stereo not given): 79.4%; `COc1ccc(/C=N/NC(=O)Cn2c(-c3ccc(S(C)(=O)=O)cc3)nc3ccccc32)cc1`: 161%. On to `CCN(CC)CCNC(=O)C(F)(F)C(F)(F)C(F)(F)F`, for which the growth is 108%.

In the case of `S=c1[nH]ccn1-c1ccccc1Cl`, the growth is 90%.

Consider `COc1cc(N)ccc1Nc1c2ccccc2nc2ccccc12`, for which the growth was 48.2%. `Cc1nc2ccc(Cl)cc2n1C`: the growth was 101%.

For the compound `COc1cccc(/C=C2\COc3ccc(-c4ccccc4)cc3C2=O)c1`, the growth is -47% (active). As to `COc1cc(C)cc(-c2c(-c3cc(N4CC(O)C4)nc(-c4cccnc4)n3)cnn2C)c1`, the growth was 105%.

For the compound `COc1cc(C2CC(=O)Nc3c2cc(Br)c2ccccc32)cc(Br)c1OC` (stereo not given), the growth is -2.09% (active). `CCC#CC[C@H]1C/C=C2/C(=O)C=C[C@@H]2C/C=C\CCCC(=O)O1`: the growth was -19.1% (active). Turning to `COc1ccc(/C=C/C(=O)c2ccc(Nc3nc(Nc4ccc(F)cc4)nc(Nc4ccc(Cl)cc4)n3)cc2)cc1`, the growth was -0.226% (active). For `CCCCCCCCCCCC1=NC(C)(C)CN1C(C)(C)CO` the value was 58.3%.

On to `CCN1C(=O)N(CC)C2C1NN=c1s/c(=C3\C(=O)N(C4CCCC4)c4ccccc43)c(=O)n12` (stereo not given), for which the growth is -44.5% (active).

As for `CC(=O)O[C@H]1[C@H](CC#CC#CC[C@@H]2C[C@]3(C)[C@H]4CC=C5[C@H]6[C@@H](C)[C@H](C)CC[C@]6(C(=O)NCCN(CCN)CCN)CC[C@@]5(C)[C@]4(C)CC[C@H]3C(C)(C)[C@H]2OC(C)=O)C[C@]2(C)[C@H]3CC=C4[C@H]5[C@@H](C)[C@H](C)CC[C@]5(C(=O)NCCN(CCN)CCN)CC[C@@]4(C)[C@]3(C)CC[C@H]2C1(C)C`, the growth was 34.2%.

These data come from PubChem BioAssay (NCI).
